Screen size: about 48,000 compounds; about 13,000 (27%) showed an effect of 50% or more. The list shows a part of the results.
The compounds below were run on Wolbachia pipientis (assay: Anti-Wolbachia Cell-Based Screen). Settings: 5 µM.
Type: functional
Set-up: scale not given: in the data most compounds retested in dose-response had high values

| Compound | Percent Effect [%] |
| --- | --- |
| O=C(c1ccccn1)N1CCC(Oc2ncccc2Cl)CC1 | 6.011 |
| COC(C)c1noc(CN(C)c2ncc(Br)cn2)n1 (stereo not drawn) | 13.56 |
| CN1CCS(=O)(=O)[C@@H]2CCN(C(=O)c3ccccc3)CC[C@@H]21.O=C(O)C(F)(F)F | -7.841 |
| O=C(N[C@@H]1CN(Cc2cccs2)[C@@H]2CCCO[C@@H]21)c1cscn1.O=C(O)C(F)(F)F | 6.119 |
| Cc1cc(C(C)NC(=O)CCN2C(=O)c3ccccc3C2=O)c(C)o1 (stereo not drawn) | -2.425 |
| COCc1cc(O)nc(C2CCCN(Cc3cc(OC)ccc3F)C2)n1 (stereo not drawn) | -12.81 |
| Cc1ccc2nc(C3CCCN3Cc3csc(C)n3)[nH]c2c1 (stereo not drawn) | 2.616 |
| CC(C)N(C)Cc1cnc2n1CCN(S(=O)(=O)c1ccccc1)C2.O=C(O)C(F)(F)F | 114.3 |
| CC(C)c1n[nH]c(C2CN(Cc3ncc[nH]3)CCO2)n1 (stereo not drawn) | -3.355 |
| Cc1ccc(C(=O)N2CCCN(Cc3cscn3)CC2)o1 | 108 |
| CCN1Cc2cc(F)ccc2N(C(=O)C2CCC2)CCC1=O | 113.5 |
| CCOc1ccc(-c2ccc3c(c2)OCO3)cc1C(N)=O | -6.962 |
| CCn1cc(NC(=O)C2CCN(CC(=O)N3CCOCC3)CC2)cn1 | -4.13 |
| c1ccc2c3c([nH]c2c1)C(c1nn[nH]n1)CCC3 (stereo not drawn) | 118.9 |
| CCc1cc(C(=O)N2CCc3nc4c(C)csc4c(=O)n3CC2)on1 | 101.2 |
| CC(C)c1nc(C2CCCN(C(=O)c3nccn4ccnc34)C2)no1 (stereo not drawn) | 101.8 |
| CN(CCCNC(=O)NCc1ccncc1)CC(F)(F)F | -10.78 |
| Cc1nc(O)cc(CCNC(=O)CC[C@@H]2CCCN3CCCC[C@H]23)n1 | -10.54 |
| COc1cccc(S(=O)(=O)Cc2cc(C)on2)c1 | -2.252 |
| Cn1cc(C(=O)N2CC[C@@]3(O)CCN(C(=O)C4CCCC4)C[C@H]3C2)cn1 | 2.716 |
| CC(C)(C)C(=O)N1CCC2(COCc3cnc(N4CCOCC4)nc32)C1 (stereo not drawn) | -4.302 |
| Cc1cnn(CC2CCCCN2Cc2ncc(C(C)(C)C)o2)c1 (stereo not drawn) | 103.7 |
| Cc1ccc(CN(C)C)cc1NC(=O)C1CC=CC1 | -13.67 |
| Fc1cnc(N2CC[C@@H](N3CCOCC3)[C@@H]2Cc2cccnc2)nc1.O=C(O)C(F)(F)F.O=C(O)C(F)(F)F | -8.935 |
| Cc1ccc(-c2c(-c3ccccc3)ncn2CCCN2CCOCC2)o1 | -10.17 |

| Compound | Percent Effect [%] |
| --- | --- |
| Cc1csc(CN(CC2CCCO2)C(=O)c2cccnc2C)n1 (stereo not drawn) | -5.515 |
| Cc1cccc(N2CCOCC3(C2)CN(c2cccnc2)C(=O)CO3)n1 (stereo not drawn) | 106.1 |
| Cc1cc(C(=O)NCC2CCCC2)c(C)n1-c1cccnc1 | 5.973 |
| CCC(=O)N1CCCC1c1nccnc1Nc1nc(C)cc(C)n1 (stereo not drawn) | 4.912 |
| Cn1cc(CCN2CCOC(CNc3cccnn3)C2)cn1 (stereo not drawn) | 102.6 |
| CN(C)CCO[C@H]1CN(Cc2ccco2)[C@@H]2COC[C@H]12.O=C(O)C(F)(F)F.O=C(O)C(F)(F)F | 94.89 |
| CN(C(=O)c1cccc(NCc2cccs2)c1)C(C1CC1)C1CC1 | 113 |
| CS(=O)(=O)N1CC[C@]2(C[C@@H](OCC3CCC3)CO2)C1 | 0.0763 |
| CCCN1CCC2(C1)c1ccccc1S(=O)(=O)N2C.O=C(O)C(F)(F)F (stereo not drawn) | -10.43 |
| O=C(C1CCCC1)N1CCC(c2ccnc(Nc3cnccn3)n2)C1 (stereo not drawn) | 92.23 |
| CC(C)(C)OC(=O)N1CCCN1C(=O)c1cccc(F)c1F | -1.297 |
| COCc1cnc2n1CCN(C(=O)c1cc3cc(Cl)ccc3o1)C2C (stereo not drawn) | 1.755 |
| O=C(O)CCc1cc2n(n1)CCN(Cc1ccc3[nH]ccc3c1)C2 | -14.18 |
| COCC(=O)N1CC[C@@H]2O[C@H](COCc3csc(C)n3)CC[C@@H]21 | 4.421 |
| O=C(NC1CCCN(CCCc2ccccc2)C1)c1ccncc1 (stereo not drawn) | 84.08 |
| Cc1ccc(C(=O)N2CCN(CC(O)c3ccc(F)cc3)CC2)s1 (stereo not drawn) | -1.791 |
| c1cnn(C2CN(Cc3nc(-c4ccsc4)no3)C2)c1 | -8.892 |
| Cc1cnc(CN2CCN(C(C)c3nc(C)no3)CC2)cn1 (stereo not drawn) | 31.99 |
| Cc1n[nH]c(C2CN(C(=O)c3cnc[nH]3)CCO2)n1 (stereo not drawn) | -6.3 |
| NCC1Cc2cc(Oc3cc(F)c(CN4CCCC4)c(F)c3)ccc2O1 (stereo not drawn) | -5.798 |
| COc1cc(C(=O)N(C)Cc2nccn2CC(F)(F)F)ccc1C | 111.1 |
| C[C@@H]1CN(C(=O)Nc2cccc(OC(F)F)c2)CC(C(N)=O)O1 (stereo partly drawn) | -8.405 |
| COc1ccc(F)cc1CN1CCC(O)(CN2CCCCC2)C1 (stereo not drawn) | 8.228 |
| COC(=O)N1CCN(c2ncnc3nc(C)cc(C)c23)CC1 | 98.52 |
| CS(=O)(=O)N1CC[C@@H]2[C@@H](CCC(=O)N2CCC2=CCCCC2)C1 | -15.08 |

| Compound | Percent Effect [%] |
| --- | --- |
| Cc1nc(CCN2CCCCC2)n(-c2ccc(F)cc2)n1 | -12.73 |
| FC(F)(F)CCc1ccnc(NCc2csc(N3CCOCC3)n2)n1 | 9.156 |
| CCCc1cc(N2CCCC2Cn2nc(C)nc2C)n2ncnc2n1 (stereo not drawn) | -15.77 |
| O=C(NCCN1CCOCC1)c1ccc(OCc2ccccc2)nc1 | -12.09 |
| Cn1cc(C2CC3(CCN(C(=O)c4cccs4)CC3)NC2=O)cn1 (stereo not drawn) | 3.208 |
| CC(C)c1nnc2n1CC(CNCc1ccncc1)CC2 (stereo not drawn) | -13.6 |
| O=C(C[C@@H]1COC[C@H]2CN(Cc3ccc(F)cc3)C[C@@H]12)N1CCOCC1.O=C(O)C(F)(F)F | 19.83 |
| COCCN1CCC(CNC(=O)C2(c3cccc(C)c3)CC2)C1 (stereo not drawn) | 112.6 |
| CCOc1ncccc1C(=O)NCC(O)c1ccc(F)c(F)c1 (stereo not drawn) | -43.97 |
| CCN1N=C(C(=O)N2CCCC(c3nc(C)c(C)s3)C2)CCC1=O (stereo not drawn) | 92.25 |
| Cc1noc(CN2CCN(c3cncc(Cl)n3)CC2)n1 | 120 |
| CSCC(=O)Nc1nccn1Cc1ccc(Br)cc1 | -2.171 |
| CC(=O)C(C)CC(=O)N(Cc1cccc(C)c1)C(C)C (stereo not drawn) | -23.01 |
| CCN(CC)c1ncc(CNCC2CCCn3ccnc32)s1 (stereo not drawn) | 9.152 |
| O=C(NCCCOCC1CC1)Nc1ccc(F)cc1 | 3.334 |
| FC(F)(F)CCc1ccnc(N[C@H]2CC[C@H](n3cnnc3)CC2)n1 | -3.85 |
| Cc1csc(C2CCCCN2C(=O)c2cc(C3CC3)[nH]n2)n1 (stereo not drawn) | 105.1 |
| CC(C)Nc1nc2c(c(N(C)C)n1)CCN(C(=O)c1cc[nH]n1)CC2 | -2.807 |
| Clc1cccnc1N1CCC(C2CCN(Cc3cccnc3)CC2)C1 (stereo not drawn) | -0.1569 |
| CC1CCCN1C1CCN(C(=O)c2cccc(F)c2)CC1 (stereo not drawn) | 1.778 |
| Cc1nn(-c2ccccc2)cc1C(=O)N1CCCC(n2cccn2)C1 (stereo not drawn) | 7.584 |
| CN(CC(=O)NC(Cc1ccccc1)C1CCCC1)S(C)(=O)=O (stereo not drawn) | 1.289 |
| CCc1nc2c(c(NCc3cc(-c4cccnc4)no3)n1)CCNCC2 | 11.03 |

Reference: ChEMBL document CHEMBL3988442, “University of Dundee, Small-Polar-MMV Screening Library” (2021)
